Records with an inconclusive call do not appear. Calls of active or inactive are those of the source. Calls follow the shape of the dose curve; as a rule, active = well fitted inhibition curve with a large enough effect; inconclusive = small, poorly fitted or top-dose-only effect; inactive = no such curve, though single readings can be large or run the other way.

Chain of Thyroid hormone receptor beta (Homo sapiens) (P10828 whole entry, looked up, the tested form may be a part): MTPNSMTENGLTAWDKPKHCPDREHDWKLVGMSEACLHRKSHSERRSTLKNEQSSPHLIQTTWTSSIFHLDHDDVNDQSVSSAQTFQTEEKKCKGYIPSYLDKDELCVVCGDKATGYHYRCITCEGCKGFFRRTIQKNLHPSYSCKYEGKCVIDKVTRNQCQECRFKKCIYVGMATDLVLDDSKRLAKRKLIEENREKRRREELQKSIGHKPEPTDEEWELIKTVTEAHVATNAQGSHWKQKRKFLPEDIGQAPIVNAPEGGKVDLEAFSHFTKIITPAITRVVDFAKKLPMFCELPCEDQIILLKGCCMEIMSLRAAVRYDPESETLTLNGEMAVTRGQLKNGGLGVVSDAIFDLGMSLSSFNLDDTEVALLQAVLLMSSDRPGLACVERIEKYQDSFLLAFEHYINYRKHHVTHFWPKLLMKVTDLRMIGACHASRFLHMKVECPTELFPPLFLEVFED

The experiment has as its target Thyroid hormone receptor beta (Homo sapiens) (UniProt P10828). The experiment in a line: Concentration Response Confirmation Assay for Inhibitors of the Interaction of Thyroid Hormone Receptor and Steroid Receptor Coregulator 2. The note with it: TRb LBD + Texas Red SRC2 peptide, fluorescence polarization, 5 h; series mostly up to 92.2 µM; activity, negative = inhibition: at the top concentration. The source says:
NIH Molecular Libraries Probe Production Network [MLPCN] NIH Chemical Genomics Center [NCGC] MLPCN Grant: DK058080 Assay Provider: R. Kip Guy, St. Jude Children's Research Hospital NCGC Assay Overview: Thyroid receptor (TR) regulates many homeostatic processes including basal metabolism, cardiovascular function, body weight, and lipid trafficking. TR modulators are potential therapeutics for obesity and hyperlipidemias but current thyroid analogs have undesirable side effects, particularly cardiac stimulation. To identify inhibitors that specifically prevent the interaction of TR with the steroid receptor coregulator 2 (SRC2), a fluorescence polarization assay was screened. This assay detects interaction of the ligand-binding domain of human TRb with a Texas Red labeled SRC2 peptide, corresponding to a 20 amino acid region of the nuclear receptor interaction domain (Arnold et al., 2006). Small molecule inhibitors that block the interaction of TR and SRC2 are detected by a decrease in fluorescence polarization. This assay is a confirmation assay for AID 1469. Arnold, L. A.; Estebanez-Perpina, E.; Togashi, M.; Shelat, A.; Ocasio, C. A.; McReynolds, A. C.; Nguyen, P.; Baxter, J. D.; Fletterick, R. J.; Webb, P.; Guy, R. K. A high-throughput screening method to identify small molecule inhibitors of thyroid hormone receptor coactivator binding. Sci STKE 2006, p 13.
NCGC Assay Protocol Summary: For screening, 5 uL/well 0.6 uM TRb and 20 nM SRC2 Texas Red in protein buffer (20mM Tris hydrochloride, 100mM NaCl, 10% glycerol, 1mM EDTA, 0.01% NP-40, 1mM DTT, 1uM T3 and 5% DMSO) was dispensed into black solid 1536-well plates (Grenier) using a solenoid-based dispenser. […] The plates were read by an Envision (Perkin Elmer) to detect fluorescence polarization of SRC2 Texas Red (555 nm excitation and 632 nm emission). […] Keywords: NIH Roadmap, MLPCN, MLI, MLSMR, qHTS, NCGC, qHTS, thyroid hormone receptor, steroid receptor coactivator, fluorescence polarization
In general terms: In fluorescence polarisation assays a small probe gives low polarisation when free and higher when bound to something large.
Consider `COP(=S)(OC)Oc1ccc([N+](=O)[O-])cc1`, for which the Potency is 25.1 µM (active). Take `CN1CC[C@@]2(C)c3cc(O)ccc3N(C)C2O1` (stereo partly drawn): the Potency is 25.1 µM (active). Consider `CCn1nc(-c2cccs2)nc2c(=O)n(C)c(=O)nc1-2`, for which the “activity, negative = inhibition” value is -10.7% (inactive).
